Compound activity (PubChem BioAssay)
This is a sample that favours compounds with a hit; in the whole collection about 3.6% have one here.
mHTT-CaM PPI inh: inhibitors of human mutant huntingtin-calmodulin interaction | AlphaScreen His-mHTT/GST-CaM binding, luminescence | inhibition, % at 15 µM | actives 3.6% (n = 190,000) | AID 1671202
Target sequence (P42858 whole entry, looked up, change not shown): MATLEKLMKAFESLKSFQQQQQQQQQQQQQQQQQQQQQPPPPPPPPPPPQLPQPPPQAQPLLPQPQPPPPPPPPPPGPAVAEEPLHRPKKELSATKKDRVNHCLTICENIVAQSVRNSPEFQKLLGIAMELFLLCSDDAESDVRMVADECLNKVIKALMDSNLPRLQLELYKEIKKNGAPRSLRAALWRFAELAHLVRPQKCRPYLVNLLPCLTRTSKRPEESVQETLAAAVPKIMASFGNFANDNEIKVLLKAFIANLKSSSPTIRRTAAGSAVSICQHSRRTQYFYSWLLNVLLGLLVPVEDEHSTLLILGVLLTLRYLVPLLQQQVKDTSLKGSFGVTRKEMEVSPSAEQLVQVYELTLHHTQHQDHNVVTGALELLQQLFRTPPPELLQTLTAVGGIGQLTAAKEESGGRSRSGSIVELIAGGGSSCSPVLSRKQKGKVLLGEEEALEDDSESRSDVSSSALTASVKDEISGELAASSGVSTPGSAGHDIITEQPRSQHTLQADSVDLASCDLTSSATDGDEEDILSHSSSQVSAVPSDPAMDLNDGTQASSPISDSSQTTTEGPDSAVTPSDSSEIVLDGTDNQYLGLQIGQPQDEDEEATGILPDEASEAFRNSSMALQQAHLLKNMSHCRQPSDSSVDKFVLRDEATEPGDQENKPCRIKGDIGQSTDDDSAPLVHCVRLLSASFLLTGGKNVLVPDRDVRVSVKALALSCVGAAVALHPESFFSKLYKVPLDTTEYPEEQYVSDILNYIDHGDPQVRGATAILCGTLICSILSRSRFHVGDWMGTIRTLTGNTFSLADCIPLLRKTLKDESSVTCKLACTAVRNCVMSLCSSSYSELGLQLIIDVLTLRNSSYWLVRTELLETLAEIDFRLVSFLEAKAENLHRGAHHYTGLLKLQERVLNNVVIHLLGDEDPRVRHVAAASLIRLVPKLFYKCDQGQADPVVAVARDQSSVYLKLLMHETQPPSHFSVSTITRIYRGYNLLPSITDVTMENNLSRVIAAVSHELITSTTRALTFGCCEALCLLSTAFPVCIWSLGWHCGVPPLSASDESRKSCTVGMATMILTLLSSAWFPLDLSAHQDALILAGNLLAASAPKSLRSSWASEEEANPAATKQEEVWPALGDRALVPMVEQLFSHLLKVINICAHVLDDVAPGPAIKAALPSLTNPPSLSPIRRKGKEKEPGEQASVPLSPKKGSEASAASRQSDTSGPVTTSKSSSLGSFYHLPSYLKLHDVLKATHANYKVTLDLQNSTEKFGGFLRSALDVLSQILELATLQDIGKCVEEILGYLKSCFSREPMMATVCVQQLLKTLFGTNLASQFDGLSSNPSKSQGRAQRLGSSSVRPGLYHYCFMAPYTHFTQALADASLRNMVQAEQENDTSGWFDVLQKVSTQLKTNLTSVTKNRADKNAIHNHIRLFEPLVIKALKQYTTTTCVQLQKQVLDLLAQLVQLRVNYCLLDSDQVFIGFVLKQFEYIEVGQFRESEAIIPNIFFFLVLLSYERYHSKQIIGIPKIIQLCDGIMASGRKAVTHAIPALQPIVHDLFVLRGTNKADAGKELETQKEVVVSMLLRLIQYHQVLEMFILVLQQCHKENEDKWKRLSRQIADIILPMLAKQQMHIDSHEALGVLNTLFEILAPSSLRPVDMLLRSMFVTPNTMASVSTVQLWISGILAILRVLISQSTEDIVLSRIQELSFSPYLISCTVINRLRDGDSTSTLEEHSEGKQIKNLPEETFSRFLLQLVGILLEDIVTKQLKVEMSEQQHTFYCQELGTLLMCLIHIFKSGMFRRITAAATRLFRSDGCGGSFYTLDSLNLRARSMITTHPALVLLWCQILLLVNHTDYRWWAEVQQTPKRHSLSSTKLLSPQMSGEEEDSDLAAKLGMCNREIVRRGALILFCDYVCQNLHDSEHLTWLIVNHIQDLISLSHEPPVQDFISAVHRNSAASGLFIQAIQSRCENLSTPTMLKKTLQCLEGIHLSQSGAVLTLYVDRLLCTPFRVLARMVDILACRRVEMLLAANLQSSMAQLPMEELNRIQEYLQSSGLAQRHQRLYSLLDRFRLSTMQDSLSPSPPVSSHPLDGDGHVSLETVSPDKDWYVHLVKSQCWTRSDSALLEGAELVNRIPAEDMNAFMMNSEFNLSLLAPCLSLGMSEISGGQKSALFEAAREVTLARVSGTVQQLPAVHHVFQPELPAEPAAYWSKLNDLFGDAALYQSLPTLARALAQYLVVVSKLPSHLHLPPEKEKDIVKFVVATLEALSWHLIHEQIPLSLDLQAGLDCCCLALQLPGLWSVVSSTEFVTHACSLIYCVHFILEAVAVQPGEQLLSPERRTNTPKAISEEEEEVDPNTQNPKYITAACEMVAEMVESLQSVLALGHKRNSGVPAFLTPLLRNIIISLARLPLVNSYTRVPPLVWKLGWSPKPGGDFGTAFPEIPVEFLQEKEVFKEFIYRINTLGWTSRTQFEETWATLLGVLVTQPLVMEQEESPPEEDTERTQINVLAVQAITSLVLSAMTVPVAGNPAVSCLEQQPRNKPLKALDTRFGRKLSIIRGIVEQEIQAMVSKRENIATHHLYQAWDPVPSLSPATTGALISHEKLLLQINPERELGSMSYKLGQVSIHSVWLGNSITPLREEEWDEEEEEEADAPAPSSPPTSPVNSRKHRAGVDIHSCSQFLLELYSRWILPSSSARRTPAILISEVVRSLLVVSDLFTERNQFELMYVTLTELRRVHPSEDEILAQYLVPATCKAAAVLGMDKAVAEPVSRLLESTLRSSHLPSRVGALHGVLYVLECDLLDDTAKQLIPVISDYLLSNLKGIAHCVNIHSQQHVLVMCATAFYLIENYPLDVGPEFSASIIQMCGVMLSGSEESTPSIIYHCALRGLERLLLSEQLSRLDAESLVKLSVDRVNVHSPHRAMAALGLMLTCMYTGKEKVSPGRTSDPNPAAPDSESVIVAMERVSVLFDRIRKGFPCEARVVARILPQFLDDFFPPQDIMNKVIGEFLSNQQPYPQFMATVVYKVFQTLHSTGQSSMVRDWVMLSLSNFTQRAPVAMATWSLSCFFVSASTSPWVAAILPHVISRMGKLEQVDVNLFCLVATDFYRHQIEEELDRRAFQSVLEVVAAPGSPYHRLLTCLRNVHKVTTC
Pf apPOL inh: Pf-apPOL DNA polymerase inhibition; actives 0.25% (n = 210,000); inhibition, % at 10 µM; Recombinant Pf-apPOL, molecular beacon fluorescence, 1.5 h; AID 1794808
Of the large screens only hits and unclear results are named; the others gave an inactive call; ! = a repeat was not active. No stated cut-off is given here; in the data, active means inhibition above about 50%; inactive means the rest.

CC(=O)Nc1nc(-c2ccccc2)c(C)s1	none
O=C1OC(c2cc(Cl)ccc2Cl)=N/C1=C\c1ccco1	Pf apPOL inh 86
COc1ccc2c(Cl)c(C(=O)Nc3cc(C)ccc3C)sc2c1Cl	none
COCCN1C(=O)CCc2cc(NC(=O)c3ccc(F)cc3F)ccc21	none
Cc1nc(C)c2c(n1)N(CC1CCCO1)C(=O)CC2 (configuration not stated)	none
CCn1c(CC2CCN(C(=O)Nc3ccc4c(c3)CCC4)C2)nc2cccnc21 (configuration not stated)	none
Cc1ccc(NC(=O)C2CCC(CNS(=O)(=O)c3ccc(Br)s3)CC2)cc1 (configuration not stated)	none
Cc1nnc(NN=C(C(=O)O)C(=O)O)[nH]c1=O	none (no result: Pf apPOL inh)
O=C(COc1ccc(Cl)cc1Cl)NCc1cc(-c2ccco2)on1	none
O=C1c2ccccc2-c2cc(Cl)nc3ccc(Cl)c1c23	none
COc1ccc(-c2nn(-c3ccccc3)cc2C2SCC(=O)N2Cc2ccccc2)cc1 (configuration not stated)	mHTT-CaM PPI inh 87
Cc1ccc(C(=O)N2CCCn3nc(-c4ccc(Cl)cc4)cc3C2)s1	mHTT-CaM PPI inh 71
C=CCOc1ccc(/C=C2\C(=O)NN(c3cccc(Br)c3)C2=O)cc1OC	none
CCCOc1ccc(C(=O)Nc2nnc(C3CC(=O)N(c4ccc(OCC)cc4)C3)o2)cc1 (configuration not stated)	none
O=C(COc1ccc(Cl)cc1)Nc1nc2ccc([N+](=O)[O-])cc2s1	none
CCCc1c(C)nc2c(C(=O)NCc3ccc(C)cc3)c[nH]n2c1=O	none
CCCCC[C@H]1CN(CCCC)C(=O)[C@@H]1CC(=O)NCc1ccccc1	none
O=C1[C@H](Cc2ccccc2)NC/C=C\C[C@@H](c2ccc(Cl)cc2)N1Cc1ccc(Cl)cc1	mHTT-CaM PPI inh 99.0
CCc1ccc(NC(=O)CSc2nnc(-c3ccco3)c(-c3ccco3)n2)cc1	mHTT-CaM PPI inh 92
CC1C(=O)N(Cc2cn(Cc3ccco3)nn2)CCS(=O)(=O)N1Cc1ccc(-c2ccccc2C(F)(F)F)cc1 (configuration not stated)	mHTT-CaM PPI inh 68
O=C(c1cn(-c2cc(N3CCCCC3)ncn2)cn1)N1CCN(c2ccccc2F)CC1	none
O=C(Cc1cccc(F)c1)N1CCCC(c2ccnc(Nc3ccccc3)n2)C1 (configuration not stated)	mHTT-CaM PPI inh 90
O=C(Cc1ccccc1)NC(c1ccccc1Cl)c1ccc2cccnc2c1O (configuration not stated)	mHTT-CaM PPI inh 100
CCC(C)NC(=O)C1CCC(c2ccc(F)cc2)N(C(C)=O)C1 (configuration not stated)	none
COc1ccccc1NC(=O)N1CCc2c(c3cc(F)ccc3n2C)C1	mHTT-CaM PPI inh 82
Nc1c2c3c(c(Cl)ccc3[nH]c1=O)C(=O)c1ccccc1-2	none
COc1ccc(CN2C[C@H](Cc3ccccc3)[C@@H](CC(=O)Nc3ccccc3)C2=O)cc1	mHTT-CaM PPI inh 68
Cc1ccc(C(C)(C)C)c(OCC(=O)Nc2ccccc2F)c1	none
C=CCNC(=O)CC(=O)NN=C1CCCC1	none (no result: Pf apPOL inh)
O=C(Nc1ccc(I)cc1Cl)c1ncn[nH]1	mHTT-CaM PPI inh 96
COc1ccc(CNc2ccc3c(c2)CCC3)cc1Br	mHTT-CaM PPI inh 77
CC(=O)N1CCc2ccccc2C1C(=O)N1CCN(c2ccc(C)cc2)CC1 (configuration not stated)	none
N#CC1=C(N)SC(N)=C(C#N)C1c1ccc(O)cc1	none
Cc1ccc(-n2cnc3cc(C(=O)NCc4ccco4)ccc32)c(C)c1	none
O=C1/C(=C/c2cc(Br)cc([N+](=O)[O-])c2O)Sc2ccccc21	none
CCN1c2cc(C)ccc2-n2cccc2C12CCN(C(=O)NC(C)C)CC2	mHTT-CaM PPI inh 99
O=C(/C=C/c1ccc([N+](=O)[O-])cc1)Nc1cc2cccc([N+](=O)[O-])c2oc1=O	none
CCN(CC)C(=O)c1ccc(CN2CCOCC2)o1	none
Cc1ccc(NC(=O)Cc2nc(-c3ccccn3)n[nH]2)cc1F	mHTT-CaM PPI inh 69
O=C(c1ccc([N+](=O)[O-])cc1Cl)N1CCc2ccccc21	none
Cc1ccc(Cl)cc1NC(=O)Cn1[nH]c2c(cnc3ccc(F)cc32)c1=O	none
O=C(NC(c1ccccc1)c1ccccc1)c1ccccn1	none
NC(=O)Cn1nc2c3c(cccc3c1=O)-c1ccccc1-2	Pf apPOL inh 61!
CC(=O)Nc1cc(C(=O)NCCN2CCCCC2)c2ccc(C)nc2c1	none
COc1ccc(NC(=O)CN(c2ccc(C)cc2)S(=O)(=O)c2ccc(C)cc2)c(OC)c1	none
O=C(NCc1ccc(N2CCOCC2)cc1)c1cc2cn(C3CC3)cc2s1	none
COc1ccc(-c2cc([C@H]3[C@@H]4C=CCC[C@@]4(C)C(=O)N3Cc3ccccc3)ccc2F)cc1OC	none
O=c1/c(=C/c2ccccc2O)sc2n1CN(c1ccc(Cl)cc1)CN=2	Pf apPOL inh 51
Cc1ccc2cc3cc(C(=O)Nc4ccc(C)c(F)c4)oc3nc2c1	none
Cc1nnc(NC(=O)C2CC(=O)N(CCc3c[nH]c4ccc(Cl)cc34)C2)s1 (configuration not stated)	none
CCOc1cccc(C2Nc3ccccc3-c3nnc(SCC)nc3O2)c1OC (configuration not stated)	none
CC(C)c1ccc(C2C3CCCC=C3C(C#N)=C(N)C2(C#N)C#N)cc1 (configuration not stated)	mHTT-CaM PPI inh 55.0
Cn1c(Cl)cnc1C1CC(c2cc(Cl)ccc2O)=NN1 (configuration not stated)	mHTT-CaM PPI inh 67
Cc1ccc(S(=O)(=O)N2CCC(CCNC(=O)NCC(C)C)CC2)cc1	none
O=C1CC(C(=O)NC2CCCCC2)(c2ccccc2F)N1CCc1ccccc1 (configuration not stated)	none
O=C1CSc2ccc(C(F)(F)F)cc2N1Cc1c(Cl)cccc1Cl	none (no result: mHTT-CaM PPI inh)
O=C(c1ccc(F)cc1)N1CCC(CCNS(=O)(=O)c2cccc(Cl)c2)CC1	none
O=C(NCc1ccccn1)c1cc(=O)[nH]c2ccc(S(=O)(=O)N3CCCCCC3)cc12	none
Cc1sc(-c2ccn[nH]2)cc1NC(=O)C1CCCCC1	none
O=C(Nc1nc(-c2ccc(Br)cc2)cs1)c1ncn[nH]1	mHTT-CaM PPI inh 100
O=C1C(=C2C/C(=N/O)c3ccccc32)C(=O)c2ccccc21	mHTT-CaM PPI inh active (no result: Pf apPOL inh)
COc1nn(C)cc1C(=O)Nc1nnc(COc2ccccc2)o1	mHTT-CaM PPI inh 66
Cc1cc(C)cc(N2CCC(NC(=O)Nc3ccccc3)C2=O)c1 (configuration not stated)	none
CC(C)C[C@H](CO)N(Cc1ccccc1)S(=O)(=O)N(Cc1ccccc1)[C@@H](CO)CC(C)C	mHTT-CaM PPI inh 75
CC1CN(S(=O)(=O)c2ccc(C(=O)Nc3nnc(-c4ccno4)o3)cc2)CC(C)O1 (configuration not stated)	none
CC1C(=O)C(C)C(c2ccc(N(C)C)cc2)NC1c1ccc(N(C)C)cc1 (configuration not stated)	mHTT-CaM PPI inh 77.0
COc1ccc(NS(=O)(=O)c2ccc3[nH]c4c(c3c2)CCCCC4)cc1	mHTT-CaM PPI inh 57
O=C(CC[n+]1ccc(/C=N/O)cc1)NCc1ccccc1	none
